Source: PubChem BioAssay (Tox21)
Records with an inconclusive call do not appear. Values without a mark were called inactive. Activity calls are given as the source filed them. Calls follow the shape of the dose curve; as a rule, active = well fitted inhibition curve with a large enough effect in the repeat runs; inconclusive = weak or mixed curves; inactive = no such curve, though single readings can be large or run the other way.

molecular target: Cytochrome P450 2D6 (Homo sapiens) (UniProt P10635); experiment: Cytochrome P450 Family 2 Subfamily D Member 6 (CYP2D6) small molecule antagonists: luciferase reporter qHTS assay (AID 1671196); conditions: P450-Glo CYP2D6 enzyme assay, luciferin luminescence, 1 h; series mostly up to 115 µM; activity change, negative = inhibition: at the top concentration; also: nearly all actives have a fitted effect of over 50% in size
Procedure, shortened: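 CYP2D6 activity was followed as luminescence from its luciferin product after a 1 h NADPH-driven reaction at room temperature. Enzyme-substrate mix and compound were pre-incubated for 10 min, and the signal was read 20 min after adding detection reagent.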
% is scaled to controls: 0 for no effect and ±100 for the full control effect; potency is read from the fitted curve at half-maximal effect.

Sequence of Cytochrome P450 2D6 (Homo sapiens) (P10635 whole entry, looked up): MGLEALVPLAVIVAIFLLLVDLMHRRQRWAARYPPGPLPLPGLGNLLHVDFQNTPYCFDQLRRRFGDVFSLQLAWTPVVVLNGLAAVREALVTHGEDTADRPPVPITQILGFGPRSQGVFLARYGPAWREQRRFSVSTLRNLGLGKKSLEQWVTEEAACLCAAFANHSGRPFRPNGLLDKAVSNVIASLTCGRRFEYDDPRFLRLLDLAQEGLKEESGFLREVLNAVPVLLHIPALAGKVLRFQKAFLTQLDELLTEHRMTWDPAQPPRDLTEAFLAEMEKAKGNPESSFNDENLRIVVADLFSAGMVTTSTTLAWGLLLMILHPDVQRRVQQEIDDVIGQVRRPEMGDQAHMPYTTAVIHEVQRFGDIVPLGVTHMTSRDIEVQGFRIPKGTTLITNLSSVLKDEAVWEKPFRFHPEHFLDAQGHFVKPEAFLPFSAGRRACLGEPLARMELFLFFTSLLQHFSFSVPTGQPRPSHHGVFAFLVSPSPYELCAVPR

**Q.** Which “activity change, negative = inhibition” value does the source give for `CO/N=C(\C(=O)O)c1csc(NC(=O)CCl)n1` here?
**A.** The value was -1.68% [at 53 µM].

**Q.** How did the “activity change, negative = inhibition” value turn out when `Cc1ccccc1OCC(=O)O` was run?
**A.** Its value is -1.48%.

**Q.** Which “activity change, negative = inhibition” value does the source give for `CCNC(=O)C(C)OC(=O)Nc1ccccc1` (stereo unspecified) here?
**A.** The value was -5.88%.

**Q.** For `CC(C)=CCC/C(C)=C\C#N`, which “activity change, negative = inhibition” value is on record?
**A.** The value was -7.91%.

**Q.** For `CC(C)c1cc(C(C)C)cc(C(C)C)c1`, which “activity change, negative = inhibition” value is on record?
**A.** Its value is -6.58%.

**Q.** For `Cc1cc(C)c(C)c(C)c1`, which “activity change, negative = inhibition” value is on record?
**A.** Its value is 1.8%.

**Q.** Which “activity change, negative = inhibition” value does the source give for `CC(C)OCCO` here?
**A.** Its value is -4.54%.

**Q.** Which “activity change, negative = inhibition” value does the source give for `CCOC(=O)CC(C(C)=O)C(C)=O` here?
**A.** The value was -25.3%.

**Q.** How did the “activity change, negative = inhibition” value turn out when `C=CC(C)(CCC=C(C)C)OC(=O)C(C)C` (stereo unspecified) was run?
**A.** Its value is -7.76%.

**Q.** `N#Cc1ccccc1C#N` was tested. Which “activity change, negative = inhibition” value did it give?
**A.** The value was -13.3%.

**Q.** `COC(=O)c1ccccc1Cl` was tested. Which “activity change, negative = inhibition” value did it give?
**A.** Its value is -6.11%.

**Q.** Which “activity change, negative = inhibition” value does the source give for `O=Cc1ccc(C(=O)O)cc1` here?
**A.** The value was -13.2%.

**Q.** How did the “activity change, negative = inhibition” value turn out when `Clc1cc(Cl)c(Cl)c(Cl)c1Cl` was run?
**A.** Its value is -1.51%.

**Q.** Which “activity change, negative = inhibition” value does the source give for `O=S(=O)(O)CC(O)CCl` (stereo unspecified) here?
**A.** Its value is -4.08%.

**Q.** With `C=C(C)C(=O)OCCOC1CC2CC1C1C=CCC21` (stereo unspecified) as the molecule, how does the “activity change, negative = inhibition” value read?
**A.** The value was -13.2%.

**Q.** How did the “activity change, negative = inhibition” value turn out when `CCCc1ccc(O)c(OC)c1` was run?
**A.** The value was -1.06%.

**Q.** For `O=C1CC2(CCCC2)CC(=O)N1CCNCC1COc2ccccc2O1` (stereo unspecified), which Potency is on record?
**A.** Its Potency is 0.309 µM (active).

**Q.** How did the “activity change, negative = inhibition” value turn out when `CC1(C)C(=O)C(C)(C)C1=O` was run?
**A.** The value was -21.4%.

**Q.** `CCO[Si](CC(C)C)(OCC)OCC` was tested. Which Potency did it give?
**A.** The Potency was 44.8 µM (active).

**Q.** How did the “activity change, negative = inhibition” value turn out when `CC(=O)c1ccc2ccc3ccccc3c2c1` was run?
**A.** Its value is -35.3%.

**Q.** For `CCOC(=O)CC`, which “activity change, negative = inhibition” value is on record?
**A.** The value was 3.14%.

**Q.** `CC(=O)Nc1ccc(S(=O)(=O)Nc2cc(C)on2)cc1` was tested. Which “activity change, negative = inhibition” value did it give?
**A.** The value was 3.82% [at 53 µM].

**Q.** How did the Potency turn out when `CCCCCCCCCCCCCCCCN(C)C` was run?
**A.** The Potency was 3.19 µM (active).

**Q.** With `C=CC(=O)OCCOCCOCC` as the molecule, how does the “activity change, negative = inhibition” value read?
**A.** The value was 0.576%.

**Q.** For `OCCC(F)(F)C(F)(F)C(F)(F)C(F)(F)C(F)(F)C(F)(F)F`, which “activity change, negative = inhibition” value is on record?
**A.** The value was -1.01%.

**Q.** Which “activity change, negative = inhibition” value does the source give for `CC(C)(O)c1ccc(C(C)(C)O)cc1` here?
**A.** Its value is 1.04%.

**Q.** With `O=c1[nH]c(=O)c2cn[nH]c2[nH]1` as the molecule, how does the “activity change, negative = inhibition” value read?
**A.** The value was -5.67%.

**Q.** `C=CC(=O)OCC[N+](C)(C)C` was tested. Which “activity change, negative = inhibition” value did it give?
**A.** Its value is -10.3%.

**Q.** With `O=C[C@@H](O)[C@H](O)[C@H](O)CO` as the molecule, how does the “activity change, negative = inhibition” value read?
**A.** The value was 0.243%.

**Q.** `COc1cc(S(N)(=O)=O)cc(C(=O)O)c1OC` was tested. Which “activity change, negative = inhibition” value did it give?
**A.** The value was 1.86% [at 53 µM].

**Q.** `Cc1ccccc1C#N` was tested. Which “activity change, negative = inhibition” value did it give?
**A.** Its value is -7.49%.

**Q.** How did the “activity change, negative = inhibition” value turn out when `O=c1c(O)c(O)c1=O` was run?
**A.** The value was -9.95%.

**Q.** With `CCCOc1ccc(C(=O)OCCN(CC)CC)cc1N` as the molecule, how does the Potency read?
**A.** Its Potency is 4.9 µM (active).

**Q.** For `Cc1ccc(O)c(C(=O)c2ccccc2)c1`, which Potency is on record?
**A.** Its Potency is 11.4 µM (active).

**Q.** For `CC(=O)c1ccc(O)c(C(N)=O)c1`, which “activity change, negative = inhibition” value is on record?
**A.** The value was 2.63% [at 53 µM].

**Q.** How did the “activity change, negative = inhibition” value turn out when `C=CC(=O)CC` was run?
**A.** The value was -7.88%.

**Q.** `CC(=O)SCC(CC(=O)c1ccc(C)cc1)C(=O)O` (stereo unspecified) was tested. Which “activity change, negative = inhibition” value did it give?
**A.** Its value is -5.74% [at 53 µM].

**Q.** How did the “activity change, negative = inhibition” value turn out when `CCCCCCC(O)CO` (stereo unspecified) was run?
**A.** The value was 2.14%.

molecular target: Cytochrome P450 2C19 (Homo sapiens) (UniProt P33261); experiment: Cytochrome P450 Family 2 Subfamily C Member 19 (CYP2C19) small molecule antagonists: luciferase reporter qHTS assay (AID 1671197); conditions: P450-Glo CYP2C19 enzyme, luciferin luminescence, 1 h; series mostly up to 115 µM; activity change, negative = inhibition: at the top concentration; also: nearly all actives have a fitted effect of over 65% in size
Procedure, shortened: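 Relative luminescence units recorded 20 min after the detection reagent stopped a 1 h, 37C CYP2C19 reaction on proluciferin substrate, which was started by NADPH regeneration following 10 min room-temperature compound preincubation; ketoconazole positive control.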

Sequence of Cytochrome P450 2C19 (Homo sapiens) (P33261 whole entry, looked up): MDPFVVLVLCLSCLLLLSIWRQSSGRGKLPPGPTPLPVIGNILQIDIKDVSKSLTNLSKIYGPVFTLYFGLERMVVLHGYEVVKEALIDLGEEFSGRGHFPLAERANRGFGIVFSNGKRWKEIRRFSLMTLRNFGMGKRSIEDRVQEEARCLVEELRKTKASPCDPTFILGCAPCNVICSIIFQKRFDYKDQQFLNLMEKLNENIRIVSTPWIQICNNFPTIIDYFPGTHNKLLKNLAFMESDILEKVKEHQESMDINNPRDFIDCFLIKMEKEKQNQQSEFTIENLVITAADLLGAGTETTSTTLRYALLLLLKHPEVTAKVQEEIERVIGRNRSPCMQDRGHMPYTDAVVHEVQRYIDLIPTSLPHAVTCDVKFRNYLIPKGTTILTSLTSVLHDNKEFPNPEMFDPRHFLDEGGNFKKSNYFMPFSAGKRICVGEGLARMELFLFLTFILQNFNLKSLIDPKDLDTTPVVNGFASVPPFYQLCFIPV

**Q.** `CO/N=C(\C(=O)O)c1csc(NC(=O)CCl)n1` was tested. Which “activity change, negative = inhibition” value did it give?
**A.** Its value is 25% [at 52.9 µM].

**Q.** How did the “activity change, negative = inhibition” value turn out when `Cc1ccccc1OCC(=O)O` was run?
**A.** Its value is -6.79%.

**Q.** Which Potency does the source give for `CCNC(=O)C(C)OC(=O)Nc1ccccc1` (stereo unspecified) here?
**A.** The Potency was 79.6 µM (active).

**Q.** With `CC(C)=CCC/C(C)=C\C#N` as the molecule, how does the Potency read?
**A.** Its Potency is 39.9 µM (active).

**Q.** With `CC(C)c1cc(C(C)C)cc(C(C)C)c1` as the molecule, how does the “activity change, negative = inhibition” value read?
**A.** Its value is -8.58%.

**Q.** For `Cc1cc(C)c(C)c(C)c1`, which “activity change, negative = inhibition” value is on record?
**A.** Its value is -18%.

**Q.** For `CC(C)OCCO`, which “activity change, negative = inhibition” value is on record?
**A.** Its value is -13.2%.

**Q.** `CCOC(=O)CC(C(C)=O)C(C)=O` was tested. Which “activity change, negative = inhibition” value did it give?
**A.** The value was -6.47%.

**Q.** How did the Potency turn out when `C=CC(C)(CCC=C(C)C)OC(=O)C(C)C` (stereo unspecified) was run?
**A.** The Potency was 71 µM (active).

**Q.** For `N#Cc1ccccc1C#N`, which “activity change, negative = inhibition” value is on record?
**A.** Its value is 16.8%.

**Q.** Which “activity change, negative = inhibition” value does the source give for `COC(=O)c1ccccc1Cl` here?
**A.** Its value is 9.42%.

**Q.** How did the “activity change, negative = inhibition” value turn out when `O=Cc1ccc(C(=O)O)cc1` was run?
**A.** Its value is -8.2%.

**Q.** For `Clc1cc(Cl)c(Cl)c(Cl)c1Cl`, which “activity change, negative = inhibition” value is on record?
**A.** Its value is 4.5%.

**Q.** With `O=S(=O)(O)CC(O)CCl` (stereo unspecified) as the molecule, how does the “activity change, negative = inhibition” value read?
**A.** The value was -19.1%.

**Q.** For `C=C(C)C(=O)OCCOC1CC2CC1C1C=CCC21` (stereo unspecified), which Potency is on record?
**A.** The Potency was 30.3 µM (active).

**Q.** `CCCc1ccc(O)c(OC)c1` was tested. Which “activity change, negative = inhibition” value did it give?
**A.** Its value is -9.9%.

**Q.** With `O=C1CC2(CCCC2)CC(=O)N1CCNCC1COc2ccccc2O1` (stereo unspecified) as the molecule, how does the “activity change, negative = inhibition” value read?
**A.** Its value is -21.1% [at 52.9 µM].

**Q.** With `CC1(C)C(=O)C(C)(C)C1=O` as the molecule, how does the “activity change, negative = inhibition” value read?
**A.** Its value is 18.6%.

**Q.** Which Potency does the source give for `CCO[Si](CC(C)C)(OCC)OCC` here?
**A.** Its Potency is 35.6 µM (active).

**Q.** `CC(=O)c1ccc2ccc3ccccc3c2c1` was tested. Which Potency did it give?
**A.** The Potency was 22.3 µM (active).

**Q.** With `CCOC(=O)CC` as the molecule, how does the “activity change, negative = inhibition” value read?
**A.** The value was -4.61%.

**Q.** With `CC(=O)Nc1ccc(S(=O)(=O)Nc2cc(C)on2)cc1` as the molecule, how does the “activity change, negative = inhibition” value read?
**A.** The value was -16% [at 52.9 µM].

**Q.** For `CCCCCCCCCCCCCCCCN(C)C`, which activity change, negative = inhibition is on record?
**A.** The activity change, negative = inhibition was -5.94% [at 10.5 µM].

**Q.** `C=CC(=O)OCCOCCOCC` was tested. Which “activity change, negative = inhibition” value did it give?
**A.** The value was -10.8%.

**Q.** With `OCCC(F)(F)C(F)(F)C(F)(F)C(F)(F)C(F)(F)C(F)(F)F` as the molecule, how does the “activity change, negative = inhibition” value read?
**A.** Its value is 17.4%.

**Q.** With `CC(C)(O)c1ccc(C(C)(C)O)cc1` as the molecule, how does the “activity change, negative = inhibition” value read?
**A.** Its value is 5.81%.

**Q.** How did the “activity change, negative = inhibition” value turn out when `O=c1[nH]c(=O)c2cn[nH]c2[nH]1` was run?
**A.** The value was 33.2%.

**Q.** How did the “activity change, negative = inhibition” value turn out when `C=CC(=O)OCC[N+](C)(C)C` was run?
**A.** The value was -2.72%.

**Q.** For `O=C[C@@H](O)[C@H](O)[C@H](O)CO`, which “activity change, negative = inhibition” value is on record?
**A.** The value was -13.2%.

**Q.** For `COc1cc(S(N)(=O)=O)cc(C(=O)O)c1OC`, which “activity change, negative = inhibition” value is on record?
**A.** Its value is 4.61% [at 52.9 µM].

**Q.** Which “activity change, negative = inhibition” value does the source give for `Cc1ccccc1C#N` here?
**A.** Its value is -2.14%.

**Q.** With `O=c1c(O)c(O)c1=O` as the molecule, how does the “activity change, negative = inhibition” value read?
**A.** The value was -14.5%.

**Q.** With `CCCOc1ccc(C(=O)OCCN(CC)CC)cc1N` as the molecule, how does the “activity change, negative = inhibition” value read?
**A.** The value was 11.8% [at 52.9 µM].

**Q.** How did the Potency turn out when `Cc1ccc(O)c(C(=O)c2ccccc2)c1` was run?
**A.** The Potency was 1.01 µM (active).

**Q.** `CC(=O)c1ccc(O)c(C(N)=O)c1` was tested. Which “activity change, negative = inhibition” value did it give?
**A.** Its value is -12.8% [at 52.9 µM].

**Q.** Which “activity change, negative = inhibition” value does the source give for `C=CC(=O)CC` here?
**A.** Its value is 15.5%.

**Q.** `CC(=O)SCC(CC(=O)c1ccc(C)cc1)C(=O)O` (stereo unspecified) was tested. Which “activity change, negative = inhibition” value did it give?
**A.** Its value is -25.6% [at 52.9 µM].

**Q.** How did the “activity change, negative = inhibition” value turn out when `CCCCCCC(O)CO` (stereo unspecified) was run?
**A.** The value was 26.4%.
